# Data published in ChEMBL document CHEMBL2218924, “A broad activity screen in support of a chemogenomic map for kinase signalling research and drug discovery” (Biochem J, 2013).
# Molecular target: T1, Interleukin-1 receptor-associated kinase 4 (Homo sapiens) (UniProt Q9NWZ3)
# T1 sequence (whole entry): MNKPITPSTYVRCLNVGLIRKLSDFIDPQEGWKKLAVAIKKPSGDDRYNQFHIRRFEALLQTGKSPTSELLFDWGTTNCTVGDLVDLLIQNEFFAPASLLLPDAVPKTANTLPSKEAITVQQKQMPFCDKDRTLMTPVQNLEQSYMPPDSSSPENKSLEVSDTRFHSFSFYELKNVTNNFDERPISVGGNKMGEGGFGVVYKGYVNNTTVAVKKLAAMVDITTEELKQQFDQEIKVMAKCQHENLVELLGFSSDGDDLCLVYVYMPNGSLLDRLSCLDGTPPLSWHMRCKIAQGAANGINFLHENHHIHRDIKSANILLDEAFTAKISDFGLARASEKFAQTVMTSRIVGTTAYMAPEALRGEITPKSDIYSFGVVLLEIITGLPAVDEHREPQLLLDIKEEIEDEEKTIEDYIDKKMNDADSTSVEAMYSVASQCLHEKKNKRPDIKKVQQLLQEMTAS
# Settings: at 1 µM
row,Compound,residual activity
1,Cn1cc(/C=C2\C(=O)Nc3ccc(S(N)(=O)=O)cc32)c2ccccc21,0%
2,COc1cc2ncnc(Nc3ccc(Oc4ccccc4)cc3)c2cc1OC,98%
3,O=c1cc(-c2cccc3c2Sc2ccccc2S3)oc(N2CCOCC2)c1,100%
4,O=C1c2ccccc2-[n+]2ccc3c([nH]c4ccccc43)c21,79%
5,Nc1nc(Nc2ccc(S(N)(=O)=O)cc2)nn1C(=S)Nc1c(F)cccc1F,8%
6,N#C/C(=C(\N)Sc1ccc(N)cc1)c1ccccc1C(F)(F)F,83%
7,CN(C)CCCn1cc(C2=C(c3c[nH]c4ccccc34)C(=O)NC2=O)c2ccccc21,121%
8,c1ccc(-c2n[nH]cc2-c2ccnc3ccccc23)nc1,87%
9,CC(=O)c1ccc(N2CCOCC2)cc1O,95%
10,CO[C@@H]1[C@H](N(C)C(=O)c2ccccc2)C[C@H]2O[C@]1(C)n1c3ccccc3c3c4c(c5c6ccccc6n2c5c31)C(=O)NC4,53%
11,O=C(Nc1cccc(Nc2nccc(Nc3cccc(C(F)(F)F)c3)n2)c1)C1CC1,50%
12,N#Cc1cnc2cnc(NCc3cccnc3)cc2c1Nc1ccc(F)c(Cl)c1,64%
13,CC(=O)O/N=C1\C(=C2\C(=O)Nc3cc(Br)ccc32)Nc2ccccc21,86%
14,Cn1cnc2cc3c(Nc4cccc(Br)c4)ncnc3cc21,77%
15,CCC(=O)Nc1ccc2ncnc(Nc3cccc(Br)c3)c2c1,96%
16,O=c1c2ccccc2[nH]c(=S)n1CCN1CCC(=C(c2ccc(F)cc2)c2ccc(F)cc2)CC1,105%
17,CC[n+]1c(/C=C/N(C)c2ccccc2)n(-c2ccccc2)c2ccc(-c3nc4ccccc4s3)cc21,113%
